Screens as filed in PubChem.
Only some compounds are listed: those with a hit (about 14% of all), similar ones and a draw of the others.
Pf growth 96h: Primary qHTS for delayed death inhibitors of the malarial parasite plastid, 96 hour incubation; P. falciparum luciferase reporter growth, 96 h; Potency, µM (titrated, usually from 28.7 µM), for inactives: at the top dose activity change, negative = inhibition, usual class: inhibitors; 320,000 compounds, 6.9% hits; also: potency is read from the fitted curve at half-maximal effect
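Two parasite generations (96 h, 37 C, 5% CO2) of compound exposure in infected erythrocytes (0.05% parasitemia, 2% hematocrit). Luciferase-reporter P. falciparum; decreased luminescence indicates inhibited growth, aimed at apicoplast-acting delayed death.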
HCMV inh: qHTS Assay for inhibitors of the human cytomegalovirus (HCMV). HFF cells, HCMV-luciferase reporter, 72 h; hits give low values. activity change, negative = inhibition, % at 57.5 µM. 410,000 compounds, 4.5% hits. AID 1259415, 2018; in the data active = activity change below about -60%; inconclusive = no clear call, values can overlap the other calls; inactive = above about -39%
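Cell-based, HFFs, 1000 cells/well, 16 h 37C; cpds in DMSO + HCMV-luc, MOI 1 PFU/cell; 72 h 37C; OneGlo luminescence after 5 min RT; norm. to buffer vs Salinomycin 10uM.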
Sm TGR block: qHTS Assay for the Inhibitors of Schistosoma Mansoni Peroxiredoxins; Schistosoma mansoni thioredoxin glutathione reductase (TGR), Q962Y6; purified TGR, DTNB reduction, TNB absorbance 405 nm; Potency, µM (series often up to 114 µM), without a hit: top-dose activity change, negative = inhibition, hits mostly inhibitors; 360,000 compounds, 3% hits; AID 485364, 2010; also: potency is read from the fitted curve at half-maximal effect; nearly all actives have a fitted effect of over 60% in size
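First, TGR (20 nM dispensed) and NADPH were mixed with compound. Second, a 15 min room-temperature incubation followed. Third, further NADPH and then DTNB were added to start the reaction. Finally, TNB absorbance was monitored kinetically.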
Pf growth 48h: Primary qHTS for delayed death inhibitors of the malarial parasite plastid, 48 hour incubation | P. falciparum luciferase growth in erythrocytes, 48 h | Potency, µM (series often up to 28.7 µM), for the others: at the top dose activity change, negative = inhibition, actives largely listed as inhibitors | 310,000 compounds, 5.9% hits | AID 504832, 2011; also: potency is read from the fitted curve at half-maximal effect
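Luciferase-expressing P. falciparum in infected erythrocytes (2% hematocrit, 0.1% parasitemia final) in RPMI 1640/0.5% Albumax were exposed to compound for 48 hours at 37 C, 5% CO2; growth read as luminescence.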
FBPA Giardia inh: qHTS Assay for Inhibitors of Fructose-1,6-bisphosphate Aldolase from Giardia Lamblia | purified Giardia FBPA | A8B2U2 | 290,000 compounds, 0.71% hits | Potency, µM (highest dose often 59.6 µM), inactives show at the top dose activity, negative = inhibition, hits mostly inhibitors; also: potency is read from the fitted curve at half-maximal effect; nearly all actives have a fitted effect of over 55% in size
Target sequence (A8B2U2 whole entry, looked up): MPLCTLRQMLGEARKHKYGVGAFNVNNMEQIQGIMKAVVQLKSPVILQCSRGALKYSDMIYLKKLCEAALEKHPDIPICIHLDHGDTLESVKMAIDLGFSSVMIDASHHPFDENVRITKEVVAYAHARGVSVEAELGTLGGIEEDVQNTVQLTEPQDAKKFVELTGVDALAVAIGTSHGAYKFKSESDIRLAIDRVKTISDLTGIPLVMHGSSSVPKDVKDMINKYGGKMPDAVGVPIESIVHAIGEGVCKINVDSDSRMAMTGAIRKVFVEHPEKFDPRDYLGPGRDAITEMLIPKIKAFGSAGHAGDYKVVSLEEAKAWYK
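Giardia FBPA (40 nM reagent) was preincubated 10 min at RT with compound (up to 57.5 uM final), then substrate plus GAPDH/TPI/NAD/arsenate coupling system with diaphorase/resazurin was added; resorufin fluorescence (525/598 nm) was read after 20 min.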
* marks the source's active call; other numbers are inactive results; [ ] = another dose, or the depositor's remark. Unless noted, calls follow the shape of the dose curve; as a rule, active = well fitted curve in the direction sought with a large enough effect; inconclusive = small, poorly fitted or top-dose-only effect, or another doubt; inactive = no such curve, though single readings can be large; an effect the other way counts as inactive or inconclusive. % is scaled to controls: 0 for no effect and ±100 for the full control effect.

What do the screens show for `N=c1sccn1CC(=O)Nc1ccc(S(=O)(=O)N2CCOCC2)cc1`?
Pf growth 96h: inconclusive; HCMV inh: -63*; Sm TGR block: 8%; Pf growth 48h: 0%; FBPA Giardia inh: -1%

Results for O=C(C1CCN(C2CCN(Cc3ccc4c(c3)CCO4)CC2)CC1)N1CCOCC1 ?
Pf growth 96h: 12µM*; HCMV inh: -18; Sm TGR block: -18%; Pf growth 48h: 14%; FBPA Giardia inh: -3%

What do the screens show for `C=CCn1c(SCC(=O)OCC)nc2cc(C(=O)NCc3ccco3)ccc2c1=O`?
Pf growth 96h: 7.4µM*; HCMV inh: 68; Sm TGR block: 5%; FBPA Giardia inh: 0%

How did Cc1ccc(/C=N\NC(=O)c2ccc3c(c2)OCO3)o1 do in these assays?
Pf growth 96h: 1.3µM*; HCMV inh: 36; Sm TGR block: 0%; Pf growth 48h: 66%

Results for O=C(CCNS(=O)(=O)c1ccc(Cl)cc1)OCC(=O)N1CCN(C(=O)c2ccco2)CC1 ?
Pf growth 96h: 12%; HCMV inh: 18; Sm TGR block: -17%; Pf growth 48h: 6%

Results for Cc1ccc(-c2nnc(C3CCN(S(=O)(=O)c4ccc(C)c(C)c4)CC3)o2)cc1 ?
HCMV inh: inconclusive; Sm TGR block: -14%

Results for Cc1ccc2c(c1)C(O)(C1C(=O)N(C)c3ccccc31)C(=O)N2Cc1ccccc1 (stereo not drawn) ?
HCMV inh: -17

What do the screens show for `Cc1ccc(OC(=O)c2cccnc2)cc1`?
Pf growth 96h: 12µM*; HCMV inh: -9; Sm TGR block: 0%; Pf growth 48h: -2%; FBPA Giardia inh: 8%

Results for Cc1nc(NC(=O)c2ccccc2)sc1-c1csc(NCc2ccco2)n1 ?
Pf growth 96h: inconclusive; Sm TGR block: -35%; Pf growth 48h: 5.9µM*; FBPA Giardia inh: -9%

Results for NS(=O)(=O)c1ccc(N/N=C/c2cn(-c3ccccc3)nc2-c2cccs2)cc1 ?
Pf growth 96h: 0.066µM*; HCMV inh: -77*; Sm TGR block: -5%; Pf growth 48h: 0.19µM*; FBPA Giardia inh: 2%

How did COc1cccc(-n2c(C)nc3c(cnn3-c3ccc(C)cc3)c2=O)c1 do in these assays?
Pf growth 96h: inconclusive; HCMV inh: inconclusive; Sm TGR block: 4%; Pf growth 48h: inconclusive; FBPA Giardia inh: -4%

What do the screens show for `O=C(NCc1ccco1)C1CC(c2c(Cl)cccc2Cl)=NO1` (stereo not drawn)?
Pf growth 96h: inconclusive; HCMV inh: -33; Sm TGR block: 40µM*; Pf growth 48h: inconclusive; FBPA Giardia inh: 5%

Results for CCCCCCN(C(=O)CCCN1C(=O)NC(c2ccc(-c3ccccc3)cc2)C(C(=O)OCc2ccccc2)=C1C)C(C)C(=O)NCCCC (stereo not drawn) ?
HCMV inh: 10

What do the screens show for `CCc1nc2ccc(C(=O)N3CCN(S(=O)(=O)CC)CC3)cn2c1N(CC)C(=O)NCCc1ccccc1`?
HCMV inh: 17

Results for N#Cc1c(N)nc2c(c1-c1ccc3c(c1)OCO3)CCc1ccccc1-2 ?
Pf growth 96h: -12%; HCMV inh: 8; Sm TGR block: 3%; Pf growth 48h: 4.1µM*; FBPA Giardia inh: -7%

What do the screens show for `Oc1[nH]c2ccc(Br)cc2c1N=NC(=S)NCC1CCCO1` (stereo not drawn)?
Pf growth 96h: inconclusive; HCMV inh: inconclusive; Sm TGR block: 0%; Pf growth 48h: 5.9µM*; FBPA Giardia inh: -5%

What do the screens show for `O=C(CSc1nnc(-c2cnccn2)n1Cc1ccco1)Nc1ccc(Br)cc1`?
HCMV inh: -2; Sm TGR block: inconclusive; Pf growth 48h: inconclusive; FBPA Giardia inh: 0%

What do the screens show for `Cn1cc(Cl)cc1-c1ncc(Cc2c[nH]c(N)[n+]2C)o1`?
HCMV inh: -12

What do the screens show for `Cc1ccc(S(=O)(=O)N(C)C[C@@H]2OCc3ccccc3-c3c(n(C)c4ccccc34)C(=O)N([C@H](C)CO)C[C@@H]2C)cc1`?
HCMV inh: -60*

Results for COC1CC(=C(c2cccs2)c2cccs2)C[N+](C)(C)C1 (stereo not drawn) ?
Pf growth 96h: -7%; Pf growth 48h: 4.8µM*

What do the screens show for `O=C(Nc1nnc(-c2ccncc2)o1)c1ccc2ccccc2c1`?
Pf growth 96h: inconclusive; HCMV inh: -95*; Sm TGR block: -6%; Pf growth 48h: 27%; FBPA Giardia inh: 10%

Results for Cc1cnc(C(=O)Nc2ccccc2-c2ccc(C)o2)cn1 ?
Pf growth 96h: inconclusive; HCMV inh: 29; Sm TGR block: 20µM*; Pf growth 48h: -86%; FBPA Giardia inh: inconclusive

Results for C=C(C)CSc1nc2sc3c(c2c(=O)n1-c1ccccc1)CC(C(C)C)OC3 (stereo not drawn) ?
HCMV inh: 9; Sm TGR block: -3%

How did O=C(NC12CC3CC(CC(C3)C1)C2)c1ccc(N2CCNCC2)c([N+](=O)[O-])c1 do in these assays?
Pf growth 96h: inconclusive; HCMV inh: 3; Sm TGR block: 4%; Pf growth 48h: 5.2µM*; FBPA Giardia inh: 4%

Results for CNC(=O)C[C@H]1C(=O)N(c2ccccc2)C[C@@H]1C ?
HCMV inh: -7

Results for Cc1ccc(OCCOc2ccc(S(=O)(=O)N3CCCC3)cc2C(N)=O)cc1 ?
Pf growth 96h: 7%; HCMV inh: -17; Sm TGR block: -4%; Pf growth 48h: 7%

What do the screens show for `CCOC(=O)CCSc1nc(N2CCOCC2)c2c(c1C#N)CC(C)(C)OC2`?
Pf growth 96h: 36%; HCMV inh: 4; Sm TGR block: -11%; Pf growth 48h: 4.7µM*; FBPA Giardia inh: 3%

Results for Cc1ccc(CNC(=O)COc2ccc(C)nc2[N+](=O)[O-])cc1 ?
Pf growth 96h: 51%; HCMV inh: -12; Sm TGR block: -19%; Pf growth 48h: 36%; FBPA Giardia inh: 16%
